This is a sample that favours compounds with a hit; in the whole collection about 2.5% have one here.
Mito fusion act – inhibitors of mitochondrial division or activators of mitochondrial fusion | S. cerevisiae fusion-defective mutant growth rescue, CellTiterGlo 48 h | Potency, µM (top dose mostly 46.1 µM), for the others: at the top dose growth rescue (activation), most hits filed as activators | hit rate 0.23% among 320,000; note: potency is the fitted concentration of half-maximal effect; % of control where 0% means no effect; nearly all actives have a fitted effect of over 45% in size
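Yeast fusion mutant, YPEG (non-fermentable carbon), compound, 48 h at 37C non-permissive; CellTiterGlo added, 10 min RT, luminescence read. Rescued growth = division inhibition.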
Apoferritin bind – binds horse apoferritin like a general anesthetic; AID 485281; Potency, µM (highest dose often 77.5 µM), without a hit: at the highest dose activity change, negative = displacement, usual class: inhibitors; apoferritin/1-aminoanthracene competitive binding, fluorescence; hit rate 0.074% among 350,000; note: potency is the fitted concentration of half-maximal effect; % is set by controls: 0 for no effect and ±100 for the full control effect; nearly all actives have a fitted effect of over 20% in size
Target sequence (P02791 2-175 limits assumed): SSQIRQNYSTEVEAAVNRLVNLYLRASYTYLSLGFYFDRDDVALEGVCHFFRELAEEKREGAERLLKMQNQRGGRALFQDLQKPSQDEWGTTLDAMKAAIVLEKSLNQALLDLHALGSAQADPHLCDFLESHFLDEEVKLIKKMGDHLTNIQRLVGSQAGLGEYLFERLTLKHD
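Apoferritin-based anesthetic binding model; compound displacement of fluorescent 1-AMA measured as endpoint fluorescence after 10 minutes at room temperature, scaled to free-ligand and complex controls.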
aSyn yeast inh – inhibitors of alpha-synuclein toxicity in yeast | Yeast expressing alpha-synuclein, growth rescue, BacTiter-Glo, 24 h | hit rate 0.14% among 370,000 | Potency, µM (highest dose often 46.1 µM), for inactives: at the highest dose growth rescue (activation), usual class: activators; note: potency is the fitted concentration of half-maximal effect; % of control where 0% means no effect; nearly all actives have a fitted effect of over 65% in size
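Rescue of yeast growth: cells expressing toxic alpha-synuclein, induced in galactose at OD600 0.02, incubated with compound 24 h at 30 C. ATP luminescence quantified growth; inhibitors of toxicity appear as activators.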
TDP43 rescue – TDP-43 toxicity inhibition in yeast; TDP-43 expressing yeast growth rescue, BacTiter-Glo, 24 h; Potency, µM (highest dose often 46.1 µM), inactives show at the highest dose growth rescue (activation), actives largely listed as activators; hit rate 1.8% among 410,000; AID 652104; note: potency is the fitted concentration of half-maximal effect; % of control where 0% means no effect; nearly all actives have a fitted effect of over 50% in size
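Growth rescue of TDP-43-toxic yeast measured as ATP luminescence (BacTiter-Glo). Cells grown to mid-log in raffinose, induced in galactose at OD600=0.02, exposed to compound 24 hr at 30 deg C.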
CCT modulator – modulators of cytosolic chaperonin (CCT/TRiC) activity | AID 651819 | purified chaperonin ATPase assay, HTRF ADP detection, 30 min | activity change, % (test concentration not listed), hits read low | hit rate 0.3% among 360,000; in the data active = activity change below about -30%; note: % is set by controls: 0 for no effect and ±100 for the full control effect
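Enzyme 40 or 20 nM (batch-dependent) in Tris pH 7.4/KCl/MgCl2/DTT; cpd 76 uM single point; ATP 10 uM; 30 min 37 °C; Transcreener ADP HTRF detection, 30 min RT; ratio 665/615.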
Akt phos inh – inhibitors of Akt phosphorylation; Neuro2A IGF-stimulated pAkt S473 HTRF, 20 min; hits give low values; activity change, % for hits at 50 µM; hit rate 0.32% among 360,000; AID 651550; in the data active = activity change below about -80%; inconclusive = mostly about -51% to -80%; note: % is set by controls: 0 for no effect and ±100 for the full control effect
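Neuro2A cells in DMEM with 0.5% FBS, overnight at 37 deg C, given compound at single 50 µM final, then IGF (6 nM final) for 20 min at 37 deg C. Lysed; phospho-Akt Ser473 by HTRF after 24 h, 665/615 ratio.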
Starred values were filed as active, the others as inactive; ! = not confirmed by another sample; [ ] = another dose, or the depositor's remark. Unless noted, calls come from the whole dose curve; as a rule, active = well fitted curve in the direction sought with a large enough effect; inconclusive = small, poorly fitted or top-dose-only effect, or another doubt; inactive = no such curve, though single readings can be large; an effect the other way counts as inactive or inconclusive.

`COc1ccc(-c2nnc(SCC(=O)N(C)C3CCCCC3)o2)cc1OC` gave Apoferritin bind inconclusive and TDP43 rescue -2%.
CCc1nnc(NC(=O)c2oc3ccc(Br)cc3c2C)s1 was read as aSyn yeast inh -2%, TDP43 rescue -2%, CCT modulator -34* and Akt phos inh inactive.
`CCOc1ccc(C(=O)O/N=C(\N)c2ccccn2)cc1` gave Mito fusion act -2%, Apoferritin bind -6%, aSyn yeast inh -48%, TDP43 rescue 13µM*, CCT modulator -1 and Akt phos inh inactive.
COc1ccc(C2C(C#N)=C(N)Oc3c2oc(CO)cc3=O)c(OC)c1OC (stereo not drawn) was read as Mito fusion act 2%, Apoferritin bind -9%, aSyn yeast inh 1%, TDP43 rescue -8%, CCT modulator -34* and Akt phos inh inactive.
`Cc1cccc(NC(=O)c2c(C)oc3ncn(CC(C)C)c(=O)c23)n1` gave Apoferritin bind 5% and TDP43 rescue 23%.
CCOC(=O)c1oc2c(c1C)-c1nn(Cc3ccccc3Cl)cc1CC2 was read as Apoferritin bind -11% and TDP43 rescue 10%.
For COc1cc2c(NC3CCN(C)CC3)nc(N3CCN(C)CC3)nc2cc1OCCCN(C)C the results were aSyn yeast inh -18%.
O=C1CC(c2ccccc2)=NO1 was read as aSyn yeast inh 16µM*, TDP43 rescue 10µM*, CCT modulator 0 and Akt phos inh inactive.
Screening CCOc1ccc(-c2nnc(SCC(=O)Nc3cc(F)ccc3F)o2)cc1 returned Apoferritin bind -4% and TDP43 rescue 6%.
S=Cc1nc2ccccc2[nH]1 was read as aSyn yeast inh 0%.
`COc1cc(O)c2c(c1)O[C@H](c1ccccc1)CC2=O` gave Apoferritin bind -13%.
Screening O=c1nc2ccccc2c2n1CC(CN1CCN(c3ccccc3)CC1)N2 (stereo not drawn) returned Apoferritin bind -2%.
Screening O=C(C1CCN(S(=O)(=O)c2ccc3ccccc3c2)CC1)N1CCN(c2ncccn2)CC1 returned Mito fusion act 28%, Apoferritin bind -8%, aSyn yeast inh 7%, TDP43 rescue 20µM*, CCT modulator -1 and Akt phos inh inactive.
`N/C(=N\OC(=O)c1cccc(F)c1)c1ccccn1` gave Mito fusion act -2%, Apoferritin bind -19%, aSyn yeast inh -3%, TDP43 rescue 3.2µM*, CCT modulator 0 and Akt phos inh inactive.
For COc1ccccc1-c1noc2ncnc(Nc3ccccc3C)c12 the results were Mito fusion act 3%, Apoferritin bind -7%, aSyn yeast inh -2%, TDP43 rescue inconclusive, CCT modulator 0 and Akt phos inh inactive.
For C=CCC(c1ccccc1)N(C(C)=O)c1ccco1 (stereo not drawn) the results were Mito fusion act 25µM*, Apoferritin bind -6%, aSyn yeast inh 0%, TDP43 rescue -12%, CCT modulator 0 and Akt phos inh inactive.
`Cc1cc(Nc2cccc(Cl)c2)nc2ccc(NC(=O)Cc3cccc(C(F)(F)F)c3)cc12` gave Apoferritin bind 182% and TDP43 rescue 16µM*.
CCOC(=O)c1c(Nc2ccc(OC)cc2)nnc(-c2ccccc2)c1-c1ccccc1 was read as Apoferritin bind inconclusive, aSyn yeast inh -8% and TDP43 rescue 29%.
Screening O=C(c1ccc(OCCN2CCCCC2)cc1)c1c(-c2ccc(O)cc2)sc2cc(O)ccc12 returned Mito fusion act 18µM*!, Apoferritin bind -15%, aSyn yeast inh -4%, TDP43 rescue 23%, CCT modulator 1 and Akt phos inh inactive.
Screening COc1ccccc1-c1nc(-c2ccc(C)nc2OC)no1 returned Mito fusion act 5%, Apoferritin bind 5%, aSyn yeast inh 3%, TDP43 rescue inconclusive, CCT modulator -1 and Akt phos inh -109%*.
CCn1cc(Br)c(C(=O)Nc2ccc(Cl)cc2Cl)n1 was read as Mito fusion act 19%, Apoferritin bind -10%, aSyn yeast inh 2%, TDP43 rescue 4.5µM*, CCT modulator 0 and Akt phos inh inactive.
For COc1cccc(NC(=O)CSc2nnc(-c3cccs3)n2C)c1 the results were Mito fusion act -4%, Apoferritin bind 6%, aSyn yeast inh 2%, TDP43 rescue -9%, CCT modulator 0 and Akt phos inh -107%*.
`Nc1ncnc2c1nc(N1CCCCC1)n2[C@@H]1O[C@@H]2COP(=O)(O)O[C@H]2[C@H]1O` gave Apoferritin bind -7%.
O=C(COc1ccc(Cl)cc1)NCC(c1ccco1)S(=O)(=O)c1ccccc1 (stereo not drawn) was read as Apoferritin bind -12% and TDP43 rescue 6%.
Screening Cc1nc(NC(=O)c2ccccc2)sc1C returned Mito fusion act -10%, Apoferritin bind -7%, aSyn yeast inh -6%, TDP43 rescue -20%, CCT modulator 0 and Akt phos inh inactive.
CCOC(=O)c1cnc2ccc(OCC)cc2c1Nc1ccc(OCc2ccccc2Cl)cc1 was read as Apoferritin bind 0% and TDP43 rescue -4%.
`O=C(Oc1cc2oc(=O)cc(-c3ccccc3)c2cc1Cl)C1CCCCC1` gave Mito fusion act -2%, Apoferritin bind 315%, aSyn yeast inh 4%, TDP43 rescue 3.5µM*, CCT modulator 1 and Akt phos inh inactive.
Screening Clc1cccc(Cc2c(-c3cccc(Br)c3)nc3ccc(Br)cn23)c1 returned aSyn yeast inh -8%, TDP43 rescue 20µM*, CCT modulator 3 and Akt phos inh inactive.

Source: PubChem BioAssay (National Center for Advancing Translational Sciences (NCATS))
